Molecules are shown by their SMILES. The source made the active and inactive calls. Rule for the calls: active = hit-call score of the fitted dose curve at least 0.9, where 1 is the maximum; inactive = score below 0.9.

Sequence of Hypoxia-inducible factor 1-alpha (Homo sapiens) (Q16665 whole entry, looked up): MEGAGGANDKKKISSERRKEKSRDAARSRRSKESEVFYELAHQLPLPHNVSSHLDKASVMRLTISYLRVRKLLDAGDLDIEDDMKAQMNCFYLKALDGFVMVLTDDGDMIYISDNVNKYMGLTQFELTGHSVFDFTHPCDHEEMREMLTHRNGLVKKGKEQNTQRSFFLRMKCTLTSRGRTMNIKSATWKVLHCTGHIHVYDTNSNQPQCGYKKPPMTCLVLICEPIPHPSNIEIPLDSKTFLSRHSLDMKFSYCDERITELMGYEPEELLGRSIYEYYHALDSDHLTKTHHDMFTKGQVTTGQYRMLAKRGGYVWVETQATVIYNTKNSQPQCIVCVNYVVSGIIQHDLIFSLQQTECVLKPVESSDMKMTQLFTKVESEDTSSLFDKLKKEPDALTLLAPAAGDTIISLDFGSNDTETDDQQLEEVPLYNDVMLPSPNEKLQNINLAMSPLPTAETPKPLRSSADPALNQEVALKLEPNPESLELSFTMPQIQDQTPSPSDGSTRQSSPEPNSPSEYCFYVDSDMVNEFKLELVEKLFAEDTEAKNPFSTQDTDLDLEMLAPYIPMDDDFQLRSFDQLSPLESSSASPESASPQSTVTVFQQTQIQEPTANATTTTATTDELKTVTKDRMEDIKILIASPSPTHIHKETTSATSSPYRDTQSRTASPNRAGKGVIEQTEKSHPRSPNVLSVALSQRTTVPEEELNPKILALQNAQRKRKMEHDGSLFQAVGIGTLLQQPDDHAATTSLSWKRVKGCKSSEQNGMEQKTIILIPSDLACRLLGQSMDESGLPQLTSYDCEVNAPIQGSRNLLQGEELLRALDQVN

This assay concerns the target Hypoxia-inducible factor 1-alpha (Homo sapiens) (UniProt Q16665). Description: ATG_HIF1a_CIS: Attagene CIS-FACTORIAL HepG2 Assay for human Hypoxia Inducible Factor 1 (HIF1A) (AID 2282951). The following applies: HepG2 Attagene cis-factorial HIF1a reporter transcription; actives raise or lower the signal. An outline of the steps: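 In this multiplexed cell assay, HepG2 cells bearing transfected cis reporters are dosed for 24 h and reporter mRNA is read by RT-PCR plus capillary electrophoresis; signal increases and decreases are both scored against DMSO.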
As to `NCCCN1CCOCC1`, the compound was classed as inactive. Turning to `CCCCCCCCCCCCCC(=O)O`, the outcome was inactive. Regarding `CCCC(=O)C(C)=O`, the call was inactive.

Take `COC(=O)c1ccc(C)cc1`: the outcome was inactive.

In the case of `CC1CCC(C(C)(C)O)CC1` (configuration not stated), the result was inactive. On to `CC1CCC2CC1C2(C)C` (configuration not stated), for which the call was inactive. Turning to `C=CCOC(=O)CCC1CCCCC1`, the call was inactive. Still for that read-out and setting: with `CC(CCO)CCc1ccccc1` (configuration not stated) the entry was “inactive”. For `CC(CC(C)(C)C)CC(C)(C)CC(C)(C)C` (configuration not stated), the call was inactive. For the compound `Cc1cccc(C)c1C`, the compound was called inactive. `COc1c(Cl)c(Cl)c(Cl)c(Cl)c1Cl`: the compound was classed as inactive. As to `O=C1c2ccccc2C(=O)N1SC1CCCCC1`, the result was inactive. In general, AC50 refers to the concentration at which the activity in the assay is half-maximal. Take `CCCCC/C=C/C=C/C=O`: the AC50 is 100 µM (active). Regarding `O=C(O)c1snc(Cl)c1Cl`, the call was inactive.

As for `NCCOCCO`, the AC50 is 30.2 µM (active). As to `CC(=O)O[C@]1(C(C)=O)CC[C@H]2[C@@H]3C[C@H](C)C4=CC(=O)CC[C@]4(C)[C@H]3CC[C@@]21C`, the compound was called inactive. With `C=C(C)C(=O)OCCOC(=O)CC(C)=O`, the outcome was inactive.

(Values after PubChem BioAssay (EPA / NIEHS).)
